# Screening data deposited in PubChem BioAssay by several laboratories.
# In the library only some 2.9% were active in any assay of this set; here they are far more common.
# MEKK3 PB1 HTS – modulators (inhibitors or enhancers) of MEK5 binding to human MEKK3 PB1 domain; 290,000 compounds, 1.4% hits; Q99759; binding response (% of control), % at 10 µM; bead-based flow cytometry, Alexa488-MEK5 binding to MEKK3; actives lie on both sides; 0 = blocked by unlabeled MEK5, 100 = vehicle;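 active = binding response more than 3 SD above or below the average of its plate-row segment, actives on both sides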;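 note: Alexa488 bead fluorescence after subtracting the streptavidin-only scavenger bead signal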
# MEKK2mut PB1 HTS – signal of MEK5 binding to mutant human MEKK2 PB1 domain; bead flow cytometry, Alexa488-MEK5 binding to MEKK2 mutant; percent response, % at 10 µM; 290,000 compounds, 0.35% hits; AID 1530; in the data active = percent response above about 24%, passing the limit was not always enough
# CRFBP-R2 agonist – CRF-BP/CRF-R2 complex agonism. HEK293 CRF-R2/CRF-BP, calcium dye fluorescence (FLIPR); percent of saturating CRF peptide response. activation, % at 13.2 µM. 350,000 compounds, 0.46% hits;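 active = activation of at least 50%, plus an integration ratio under a set limit after plate pattern correction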;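 note: plate controls were neutral control wells without compound for no effect and CRF at EC100 for full effect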
# CRFBP-R2 block – blocks CRF-induced signaling of the CRF-BP/CRF-R2 complex | HEK293 CRF-R2/CRF-BP, CRF-induced calcium fluorescence | inhibition, % at 11.8 µM | 350,000 compounds, 0.59% hits;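 active = inhibition of the ligand-induced calcium signal above about 50% at the single tested concentration, limit read from the data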
# ABCB6 inh MLPCN – inhibitors of human ABC transporter ABCB6; 360,000 compounds, 0.19% hits; AID 602162; Q9NP58; K562-ABCB6 porphyrin accumulation, flow cytometry, 1 h; stronger effect = lower value; fluorescence ratio to DMSO, % at 10 µM;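 active = fluorescence ratio to DMSO below 75%, the collection mean minus 3 SD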;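 note: signal is porphyrin accumulated inside mitochondria; 100% equals median channel fluorescence of DMSO control wells; lower ratio means ABCB6 inhibition with less porphyrin fluorescence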
# Target sequence (Q9NP58 whole entry, looked up): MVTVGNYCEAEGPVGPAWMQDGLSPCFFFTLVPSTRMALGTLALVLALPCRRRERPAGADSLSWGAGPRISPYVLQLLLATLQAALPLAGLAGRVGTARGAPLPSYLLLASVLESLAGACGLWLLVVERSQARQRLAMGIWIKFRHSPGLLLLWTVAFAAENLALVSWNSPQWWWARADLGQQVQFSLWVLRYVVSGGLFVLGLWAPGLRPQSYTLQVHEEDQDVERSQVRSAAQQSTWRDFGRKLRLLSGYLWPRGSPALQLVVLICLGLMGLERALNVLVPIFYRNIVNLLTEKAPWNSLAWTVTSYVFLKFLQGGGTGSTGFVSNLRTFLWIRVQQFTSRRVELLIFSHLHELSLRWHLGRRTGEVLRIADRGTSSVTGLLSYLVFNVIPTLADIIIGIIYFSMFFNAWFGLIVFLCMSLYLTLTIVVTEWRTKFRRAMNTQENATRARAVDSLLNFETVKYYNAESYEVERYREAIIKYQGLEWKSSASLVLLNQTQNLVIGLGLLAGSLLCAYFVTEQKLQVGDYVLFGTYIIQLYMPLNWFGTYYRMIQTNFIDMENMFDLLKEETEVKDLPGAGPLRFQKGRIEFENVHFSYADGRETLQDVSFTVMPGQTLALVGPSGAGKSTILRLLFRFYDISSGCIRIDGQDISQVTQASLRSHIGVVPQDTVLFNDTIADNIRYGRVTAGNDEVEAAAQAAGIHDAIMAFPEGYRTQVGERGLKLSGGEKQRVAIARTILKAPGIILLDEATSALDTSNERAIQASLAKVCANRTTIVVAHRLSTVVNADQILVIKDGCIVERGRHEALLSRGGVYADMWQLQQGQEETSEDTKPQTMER
# MEKK2wt PB1 HTS – raises or lowers MEK5 binding to wildtype human MEKK2 PB1 domain | bead flow cytometry, Alexa488-MEK5 binding to MEKK2 WT; actives lie on both sides | AID 1531 | Q9Y2U5 | 290,000 compounds, 1.1% hits | binding response (% of control), % at 10 µM; in the data active = binding response below about 67% or above about 130%
# MEKK2wt confirm – raises or lowers MEK5 binding to wildtype human MEKK2, retest; binding response (% of control), % at 10 µM; shares compounds with MEKK3 PB1 HTS; bead flow cytometry, Alexa488-MEK5 binding to MEKK2 WT; actives lie on both sides; 5,900 compounds, 2.4% hits; in the data active = binding response below about 16% or above about 210%; inactive = in between
# MEKK2mut confirm – signal of MEK5 binding to mutant human MEKK2, retest. 5,900 compounds, 2% hits. shares compounds with MEKK3 PB1 HTS. bead flow cytometry, Alexa488-MEK5 binding to MEKK2 mutant. percent response, % at 10 µM; in the data active = percent response mostly above about 71%, no sharp cut-off; inactive = mostly below about 38%;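 note: higher means compound restores mutant binding toward wildtype level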
# MEKK3 confirm – confirmation of inhibitors of MEK5 binding to human MEKK3 | shares compounds with MEKK3 PB1 HTS | bead flow cytometry, Alexa488-MEK5 binding to MEKK3; stronger effect = lower value | binding response (% of control), % at 10 µM | 5,900 compounds, 1.8% hits | AID 1894;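 active = binding response below 72% of control, or above a set upper limit, though filed actives all read lower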;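 note: 100% = DMSO only wells and 0% = binding blocked by excess unlabeled MEK5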
# * = called active by the depositor; i = inactive; / = no result given; [ ] = dose if it differs, or a comment.
SMILES,MEKK3 PB1 HTS,MEKK2mut PB1 HTS,CRFBP-R2 agonist,CRFBP-R2 block,ABCB6 inh MLPCN,MEKK2wt PB1 HTS,MEKK2wt confirm,MEKK2mut confirm,MEKK3 confirm
CCOC(=O)C(NCc1ccco1)(NC(=O)c1ccccc1)C(F)(F)F (stereo not given),133*,5,0,18,99,130,108,4,106
Cc1ccc(Cl)cc1N1CCN(C(=O)Cc2cn(C)c3ccccc23)CC1,130*,5,-4,8,95,117,106,4,107
N#CC1=C(N)Oc2cc(O)ccc2C1c1cccnc1 (stereo not given),132*,1,4,-22,100,120,108,-5,102
CC1CCC2C(=O)N(c3ccc(NC4CCN(Cc5ccccc5)CC4)c([N+](=O)[O-])c3)C(=O)C2C1 (stereo not given),70*[inhibitor],-8,0,-18,102,106,117,16,103
CN(C)c1ccc(/C=N\Nc2nc(-c3ccccc3)cc(=O)[nH]2)cc1,59*[inhibitor],-1,0,15,94,97,91,-12,90
Cc1nonc1C1CCCN1Cc1cn[nH]c1-c1ccc(-c2ccccc2)cc1 (stereo not given),105,-3,2,-20,93,97,/,/,/
Cc1nc(Nc2nc(CSc3ccc(Cl)cc3)cc(=O)[nH]2)nc2ccccc12,132*,0,0,9,95,104,104,2,105
CCN(CC)c1ccc2nc3c4ccccc4c(=O)cc-3oc2c1,89,-26,23,-44,/,53*[inhibitor],76,-14,96
O=[N+]([O-])c1ccc(/C=N/Nc2ccc3ccccc3c2)o1,88,-2,3,-26,i,2.0*[inhibitor],103,1,100
CCOC(=O)c1c(C)n(-c2ccc(C)cc2)c2ccc(O)c(CN(C)C)c12,113,30,0,-77,90,138*,118,8,103
CC(C)[C@H](NC(=O)[C@@H]1Cc2ccccc2CN1)C(=O)NC1CCCCC1,105,13,-2,-1,103,108,/,/,/
C#CCOCCOCCOCCNc1nc(N2CCN(C(=O)[C@H](CCCCN)n3cc([C@@H](N)CC(C)C)nn3)CC2)nc(N2CCN(C(=O)[C@H](Cc3ccc(O)cc3)n3cc([C@@H](N)CC(C)C)nn3)CC2)n1,109,38,-1,-10,/,151*,140,20,106
CCN1C(=O)/C(=C/C=C2/Sc3ccc4ccccc4c3N2CCO)SC1=S,90,-3,-2,-39,438,8.0*[inhibitor],73,-33,85
CCCC(=O)OC1CC(C)N(C(=O)c2ccccc2)c2ccc(C)cc21 (stereo not given),12*[inhibitor],-40,1,24,104,21*[inhibitor],99,-1,100
Cc1cc2nc(C)n(CCCNC(=O)Nc3ccc(C#N)cc3)c2cc1C,91,-5,1,-25,95,102,/,/,/
O=c1c2cc(N3CCOCC3)ccc2[nH]c(=S)n1CCCN1CCCCCC1,101,13,3,-3,100,148*,125,10,99
Cc1cc(Nc2ccc(Cl)cc2)n2ncnc2n1,104,3,0,4,102,104,/,/,/
O=C(Nc1cc(C(F)(F)F)ccc1N1CCOCC1)c1cccc(S(=O)(=O)N2CCOCC2)c1,/,/,-1,8,128,/,/,/,/
Fc1ccc(CSc2ccc(-c3ccc4c(c3)OCO4)nn2)cc1,135*,0,1,4,105,105,105,7,104
COc1ccc(OC)c(/C(O)=C/C(=O)C(=O)Nc2cc(C)cc(C)c2)c1,126*,4,0,-7,98,120,96,-5,97
O=C(Nc1ccc(C(=O)N2CCCCC2)cc1)Nc1cccc(Cl)c1,107,7,10,-41,94,108,/,/,/
CCOC(=O)N1CCN(C(=O)c2cc3n(n2)C(C(F)(F)F)CC(c2ccc4c(c2)OCO4)N3)CC1 (stereo not given),101,-1,-1,6,98,100,/,/,/
CCOc1ccc(S(=O)(=O)N2CCN(CN3C(=O)CC4(CCCC4)C3=O)CC2)cc1,/,/,1,-20,99,/,/,/,/
CCc1cccc(C)c1NC(=O)CSc1n[nH]c(N)n1,/,/,1,-4,96,/,/,/,/
CSc1ccc(NC(=O)NCCCN2CCC(Cc3ccccc3)CC2)cc1,111,30*,3,-17,97,162*,185,40,112
SMILES,MEKK3 PB1 HTS,MEKK2mut PB1 HTS,CRFBP-R2 agonist,CRFBP-R2 block,ABCB6 inh MLPCN,MEKK2wt PB1 HTS,MEKK2wt confirm,MEKK2mut confirm,MEKK3 confirm
O=C(NCc1ccccc1)c1ccc(NC(=O)C2CCCC2)cc1,/,/,-1,-1,110,/,/,/,/
CCOc1cc(CNCCc2ccc(S(N)(=O)=O)cc2)cc(Cl)c1OCc1ccccc1,105,36*,0,-105,98,206*,130,16,103
CCOC(=O)c1c(CC(C)C)csc1NC(=O)c1ccccc1C(=O)O,73,-7,-2,13,100,75,/,/,/
COc1cccc2c(=O)c(SC(F)(F)C(F)C(F)(F)F)c(C)[nH]c12 (stereo not given),103,0,3,-1,100,104,/,/,/
Cn1c(CCN2CCCCC2)nc2cc(NC(=O)COc3ccc(Cl)cc3)ccc21,100,4,0,4,103,114,/,/,/
O=C(CNC(=O)c1ccccc1)N/N=C/c1ccccc1Cl,129*,1,-2,-3,103,112,96,0,100
COc1cc(NC(=O)CCc2nnc3ccc(N4CCCCC4)nn23)cc(OC)c1OC,101,5,0,-1,98,98,/,/,/
Cc1ccc(C(=O)COC(=O)c2c(C)cc(=O)oc2C)cc1[N+](=O)[O-],160*,1,2,-12,101,106,105,8,102
Cc1cc(=O)[nH]c(SC(C(=O)O)c2ccccc2)n1 (stereo not given),101,-1,-2,15,91,99,/,/,/
O=C(Cn1c(C(=O)OCCO)cc2ccccc21)c1ccccc1,108,7,4,12,100,104,/,/,/
Cc1nn(C)cc1CNC(=O)c1cccc(Br)c1,122*,8,-2,-2,98,96,99,2,97
